# KB-3-1 tox: KB-3-1 parental cell cytotoxicity. KB-3-1 viability, CellTiter-Glo ATP luminescence, 72 h. Potency, µM (top dose mostly 46.1 µM), hits mostly cytotoxic. actives 1.4% (n = 400,000). AID 1347075; also: % is scaled to controls: 0 for no effect and ±100 for the full control effect; nearly all actives have a fitted effect of over 60% in size
#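 Parental KB-3-1 adenocarcinoma cells in phenol-red-free DMEM with 10% FBS were pin-treated with compounds at several concentrations, incubated 72 h at 37 °C, and viability read by CellTiter-Glo luminescence; concentration-effect curves were fitted after normalization.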
# KB-V1 cytotox: KB-V1 MDR subline cytotoxicity; KB-V1 MDR cells viability, CellTiter-Glo, 72 h; Potency, µM (top dose mostly 46.1 µM), actives largely listed as cytotoxic; actives 3.4% (n = 400,000); also: % is scaled to controls: 0 for no effect and ±100 for the full control effect; nearly all actives have a fitted effect of over 60% in size
#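 Drug-selected KB-V1 cells, grown in DMEM lacking phenol red with 10% FBS, receive compound titrations; after three days at 37 degrees C, surviving cell ATP is quantified by CellTiter-Glo luminescence and responses normalized and curve-fitted.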
# ATXN2 expr inh: ATXN2 expression inhibition | HEK-293 ATXN2-luciferase reporter, luminescence, 24 h | actives 0.72% (n = 360,000) | Potency, µM (doses to about 57 µM), for inactives: top-dose activity change, negative = inhibition, actives largely listed as inhibitors; also: % is scaled to controls: 0 for no effect and ±100 for the full control effect; nearly all actives have a fitted effect of over 55% in size
#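 ATXN2-luciferase reporter cells (luciferase flanked by upstream and downstream ATXN2 gene portions) were treated 24 h at 37 °C with compounds at up to 57 uM. SteadyGlo luminescence gave expression; GF-AFC fluorescence gave viability.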
# S2 tox: cell viability loss in ATXN counter-screen. S2 cells (HEK-293 line with an ATXN2-luciferase reporter) viability, CellTiter-Fluor protease fluorescence, 24 h. Potency, µM (highest dose often 56.7 µM), most hits filed as cytotoxic. actives 0.49% (n = 400,000); also: nearly all actives have a fitted effect of over 40% in size
# HepG2 viability: kills HepG2 cells in TGF-b inhibitor counter-screen | actives 0.76% (n = 410,000) | HepG2 CAGA-GFP viability, ATP luminescence, 18 h | Potency, µM (series often up to 46.1 µM), without a hit: top-dose activity change, negative = cytotoxicity, actives largely listed as cytotoxic
#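 CellTiter-Glo luminescence gave cytotoxicity after 18 hours at 37 degrees C. The cells were HepG2 CAGA-GFP in 1% FBS DMEM, stimulated with 500 pg/mL TGF-beta after compound addition. %Activity was normalised to no-cell wells (complete cell-killing) and DMSO (no toxicity), and curves were fitted and classified.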
# TGFb SMAD3 inh: inhibitors of TGF-b signaling. Potency, µM (series often up to 46.1 µM), without a hit: at the highest dose activity, negative = inhibition, usual class: inhibitors. AID 588855. HepG2 CAGA-GFP TGF-b/SMAD3 reporter, GFP fluorescence, 18 h; TGF-beta stimulated, 500 pg/mL final. actives 1.2% (n = 410,000); also: % is scaled to controls: 0 for no effect and ±100 for the full control effect; nearly all actives have a fitted effect of over 65% in size
#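 HEPG2 CAGA-GFP reporter cells (1000/well, DMEM with 1% FBS) received compounds, then recombinant TGF-beta at 500 pg/mL final for 18 hours at 37 degrees C. Per-cell GFP summed per well was normalised to unstimulated and stimulated DMSO controls before curve fitting.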
# * marks the source's active call; other numbers are inactive results; i = inactive; u = inconclusive; x = no result shown; [ ] = dose if it differs, or a comment. Only some compounds are listed: those with a hit (about 5.9% of all), similar ones and a draw of the others. Calls follow the shape of the dose curve; as a rule, active = well fitted curve in the direction sought with a large enough effect; inconclusive = small, poorly fitted or top-dose-only effect, or another doubt; inactive = no such curve, though single readings can be large; an effect the other way counts as inactive or inconclusive. Potency is read from the fitted curve at half-maximal effect.
SMILES,KB-3-1 tox,KB-V1 cytotox,ATXN2 expr inh,S2 tox,HepG2 viability,TGFb SMAD3 inh
Cc1ccc(NC(=O)CN2C(=O)C(c3ccc(C(C)(C)C)cc3)=NC2(C)C)cc1,x,x,x,x,-15.0%,4.8%
COC(=O)c1sc(-c2ccccc2)cc1NC(=O)Nc1ccccc1Cl,i,i,x,x,-13.8%,u
Cc1cc(C(=O)COC(=O)c2ccc[nH]c2=O)c(C)n1-c1ccc(F)cc1,i,18.4µM*,-1.9%,i,-1.6%,8.1%
Cc1cc(SC(C)C(=O)Nc2ncc(Cl)cc2Cl)nc2ccccc12 (stereo not given),i,18.4µM*,46.0%,i,-25.6%,-32.1%
O=C1/C(=C\c2cccnc2)Sc2ccccc21,i,i,18.3%,i,-39.0%,-5.2%
COCCCn1cc(CN2CC(N3CCN(CCO)CC3)CS2(=O)=O)nn1 (stereo not given),i,i,21.2%,i,x,x
Cc1nn(-c2ccccc2)c(C)c1/C=N/NC(=O)c1cccs1,u,20.6µM*,157.4%,i,-22.4%,-6.7%
COc1ccccc1CNC(=O)CCCn1c(=O)c2ccccc2n(Cc2ccc(F)cc2)c1=O,i,i,-5.5%,i,6.3%,-9.7%
Cc1cc(C)cc(S(=O)(=O)Nc2cccc(-c3ccc(N4CCOCC4)nn3)c2)c1,i,i,12.6%,i,-26.5%,-16.0%
Cc1ccccc1NC(=O)Cn1c(=O)n(Cc2ccc3c(c2)OCO3)c(=O)c2oc3ccccc3c21,x,x,x,x,2.5%,22.7%
O=C(N/N=C/c1c[nH]c2ccccc12)c1cc(-c2ccc3ccccc3c2)n[nH]1,u,u,27.1%,u,-38.7%,15.8µM*
COc1ccc(NC(C)C(=O)N/N=C/c2ccccc2OCc2cccc(Br)c2)cc1 (stereo not given),23.1µM*,u,-5.6%,u,-5.0%,-18.3%
COc1cc(C(CCN2CCCC2)c2c(OC)cc(OC)c3c(C)cc(=O)oc23)cc(OC)c1OC (stereo not given),i,i,10.4%,u,-0.5%,2.9%
CCCCN1C(=O)C(CC(=O)NCc2cccc3ccccc23)CC(C(=O)N2CCCCCC2)=C1C (stereo not given),u,9.2µM*,-34.5%,u,x,x
COc1ccc2c(c1)C1=NN(/C(C)=C/C(C)=O)C(c3ccc(F)cc3)C1CC2 (stereo not given),i,20.6µM*,32.6%,i,-26.0%,-8.3%
CC(=Nc1ccccc1)C1=C(O)C(CC(C)C)NC1=O (stereo not given),i,23.1µM*,7.8%,i,-16.0%,-29.9%
Cc1cccc(NC(=S)NNc2ncc(C(F)(F)F)cc2Cl)c1,u,14.6µM*,u,i,-36.6%,u
COc1ccc(C2c3cc4c(cc3OC(NNC(N)=O)C2C)OCO4)cc1 (stereo not given),6.51µM*,9.2µM*,-5.0%,i,-3.9%,-25.2%
COc1cc2c(c(OC)c1OC)-c1ccc(NCc3ccccc3)c(=O)cc1C(NC(C)=O)CC2 (stereo not given),1.16µM*,i,x,i,-25.8%,u
CC(C)C1N=C2c3ccccc3N=C(SCc3cc(=O)n4cc(Cl)ccc4n3)N2C1=O (stereo not given),u,23.1µM*,-6.2%,i,-21.7%,18.3%
CCCCCCN1C[C@@H](O)[C@H](n2cc(C3CC3)nn2)C[C@@H]1c1ccc(OC)cc1,i,i,4.8%,i,-18.2%,-0.6%
C=CC(=O)N1c2ccccc2Sc2ccc(NC(=O)OCC)cc21,u,i,u,u,-22.4%,15.8µM*
CCN(c1cccc(C)c1)S(=O)(=O)c1cc(Br)cc2c1N(C(C)=O)C(C)C2 (stereo not given),i,i,u,u,-14.2%,u
COc1ccc(NCC(=O)N/N=C/c2c(C)nn(Cc3ccccc3)c2Cl)cc1,i,11.6µM*,-0.7%,i,-25.0%,-7.2%
Cc1ccccc1COC(=O)c1cc([N+](=O)[O-])ccc1N1CCOCC1,u,i,-34.3%,i,-13.4%,0.0%
SMILES,KB-3-1 tox,KB-V1 cytotox,ATXN2 expr inh,S2 tox,HepG2 viability,TGFb SMAD3 inh
Cc1oc(-c2ccc(Cl)cc2)nc1CS(=O)CC(=O)NCCN1CCCCCC1 (stereo not given),i,i,x,i,-50.8%,u
CCCCCc1cc(=O)oc2c(C(CCN3CCCC3)c3ccc(N(C)C)cc3)c(OC)cc(OC)c12 (stereo not given),u,i,u,31.6µM*,12.6µM*,u
CCCCn1c(/C=C/c2ccco2)nc2ccccc21,i,i,1.4%,i,5.5%,-13.2%
COc1ccccc1NS(=O)(=O)c1ccc(C(=O)NCC(c2ccc(F)cc2)N2CCOCC2)cc1 (stereo not given),i,i,x,i,1.2%,16.2%
Cc1cc([N+](=O)[O-])nn1CCCC(=O)Nc1cc(Oc2ccc(F)cc2)cc([N+](=O)[O-])c1,i,5.8µM*,6.0%,i,7.0%,9.4%
Cc1ccc(NC(=S)NN(C)c2cc(C)nc(C)n2)cc1,i,18.4µM*,6.4%,u,16.3%,12.1%
COc1ccc(OCC(=O)N2CCN(c3nnc(-c4ccccc4)c4ccccc34)CC2)cc1,23.1µM*,2.59µM*,-13.4%,i,-12.9%,-3.8%
O=C(CNC(=O)OCc1ccccc1)NC1CCCCCCC1,i,18.4µM*,23.0%,i,0.1%,-15.8%
COc1ccccc1CCNS(=O)(=O)CCNC(=O)c1ccccc1,i,16.4µM*,4.4%,i,-0.8%,4.2%
COc1cc(OC)c(C=Cc2ccncn2)c(OC)c1,i,i,x,i,-8.0%,-1.7%
COc1ccccc1CCC(=O)N1CCOc2c(cc(-c3cnc4ccccc4c3)cc2OC)C1,x,x,x,i,x,x
Cc1nnc(C)n1/N=C/c1c(O)ccc2ccccc12,i,u,x,i,-4.1%,-6.1%
CCc1c(C)[nH]n(-c2nc(-c3ccccc3)cs2)c1=O,i,u,-8.7%,i,-10.0%,u
CCOC(=O)c1c(NC(=O)c2ccco2)sc(C(=O)N2CCCC2)c1C,i,2.31µM*,0.8%,i,-1.4%,-10.5%
O=C(Nc1nc(-c2ccccn2)cs1)Nc1ccc(F)cc1F,i,i,14.1µM*,u,-4.1%,u

# Screens deposited in PubChem BioAssay by National Center for Advancing Translational Sciences (NCATS).
